Measurements taken from PubChem BioAssay AID687028 (Broad Institute, 2013).
The whole screen tested about 1,400 compounds, of which about 55 (4%) were called active. No rule for the calls is given here. Not all results are given here. Entries with a potency or affinity are not part of this list.

Assay: viability loss in A549 cells – cell-based, plate reader, cherry-pick samples, cytotoxicity control, dose response (AID 687028);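 also: cells incubated with compound for three days before reading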
Conditions: series mostly up to 19.5 µM; activity change, negative = toxicity: at the top concentration

Compound | activity change, negative = toxicity
COc1ccc(OC)c(NC(=O)NNS(=O)(=O)c2ccc(C)cc2C)c1 | 10.2% (inactive)
Cc1ccc(C)c(NC(=O)CN2C(=O)C3CC=CCC3C2=O)c1 (stereo unspecified) | 2.15% (inactive)
CC1(C(=O)Nc2cccc(OC(F)(F)F)c2)Cc2c(-c3cccc(C(N)=O)c3)ccnc2O1 (stereo unspecified) | -15.9% (inactive)
CC1(C(=O)NCc2cccc(C(F)(F)F)c2)CCN1Cc1cc2ccccc2o1 (stereo unspecified) | 5.37% (inactive)
C[C@H](CO)N1C[C@H](C)[C@@H](CN(C)S(=O)(=O)c2cn(C)cn2)Oc2ccc(NC(=O)Nc3cccc4ccccc34)cc2CC1=O | 4.45% [at 21 µM] (inactive)
O=C(N[C@@H]1c2ccccc2CC[C@@H]1OCc1ccccc1)c1ccc(C(F)(F)F)cc1 | -0.699% (inactive)
CCCn1c(NCc2ccc(N(C)C)cc2)nc2ccccc21 | 3.28% (inactive)
COc1ccc(CNC(=O)COC(=O)CN2C(=O)NC3(CCCC3)C2=O)cc1 | 2.48% (inactive)
CCC(c1nnnn1-c1c(C)cccc1C)N1CCN(C/C=C/c2ccccc2)CC1 (stereo unspecified) | -4.93% (inactive)
O=C1CCCC(c2ccccc2)N1 (stereo unspecified) | 1.97% (inactive)
Cc1ccc(NC(=O)CN2CCC(NC(=O)c3cccc(F)c3)CC2)cc1C | 4.03% (inactive)
COc1cc(C(=S)N2CCCCC2)ccc1OCC(=O)Nc1ccc(F)cc1 | -0.726% (inactive)
COc1ccc(CCN2C(=O)CSCC2(C)C(=O)Nc2ccc3c(c2)OCCO3)cc1OC (stereo unspecified) | 2.93% (inactive)
CCN1CCN(C(=O)C2CC(=O)N(c3ccc(Cl)cc3)C2)CC1 (stereo unspecified) | 4.04% (inactive)
COc1cccc(N2CC(C(=O)Nc3ccc(F)cc3)CC2=O)c1 (stereo unspecified) | 3.92% (inactive)
CCOc1ccc(/C=N/n2nnnc2N)cc1OCC | 14.9% (inactive)
CC(C)(C)N(Cc1ccccc1)C(=O)COC(=O)C1CCN(c2ccc(C(F)(F)F)cn2)CC1 | 1.79% (inactive)
Cc1cc2oc3ccc(NCCCN4CCOCC4)cc3c(=O)c2cc1C | 3.8% (inactive)
CN1CCN(C(=O)c2cc3sc4ccccc4c3s2)CC1 | 3.61% (inactive)
COC(=O)CN(c1cc(Cl)ccc1OC)S(=O)(=O)c1ccc(OC)c(OC)c1 | 4.16% (inactive)
Cc1ccc(S(=O)(=O)N(C)C)cc1NC(=O)COC(=O)C1CCCC1 | 3.55% (inactive)
O=C(NC1CCCC1)c1nc(-c2c(F)cccc2F)oc1-c1ccccc1 | 4.75% (inactive)
Cc1cccc(C)c1OCC(O)Cn1ccnc1C (stereo unspecified) | 0.445% (inactive)

Compound | activity change, negative = toxicity
Cc1cccc(C(=O)OCC(=O)NCc2ccc(Cl)cc2)c1 | 6.43% (inactive)
CN1CCC(=O)N([C@H](COc2ccccc2)Cc2ccccc2)CC1 | -1.58% (inactive)
O=C(Cc1cn(Cc2ccccc2)c2ccccc12)Nc1ccc(Oc2cccnc2)cc1 | 6.03% (inactive)
COc1ccc(NC(=O)c2cc3ccccc3cc2O)cc1 | 5.07% (inactive)
O=C(Oc1ccccc1)c1ccccc1C(=O)Oc1ccccc1 | 1.83% (inactive)
Cc1ccccc1-c1ccc(C2[C@@H]3CN(C(=O)Cc4ccncc4)C[C@H]2N3)cc1 (stereo partly specified) | 3.86% [at 21 µM] (inactive)
COCCNC(=O)C1(C)CCCN(C(=O)c2ccccc2)C1 (stereo unspecified) | 0.534% (inactive)
COc1ccc(S(=O)(=O)N2CCC(C(=O)N[C@H](C(=O)NCc3ccccc3)C(C)C)CC2)cc1 | -1.57% (inactive)
CC(C)c1ccc(NC(=O)[C@H](NC(=O)[C@@H]2Cc3ccccc3CN2)c2ccccc2)cc1 | 3.25% (inactive)
COc1ccc2c(C)c(CCC(=O)NC3CC3)c(=O)oc2c1C | 4.32% (inactive)
C[C@@H]1CN([C@H](C)CO)C(=O)Cc2cc(NC(=O)C3CC3)ccc2O[C@H]1CN(C)C(=O)Nc1ccccc1 | 6.32% [at 21 µM] (inactive)
CCc1nnc(N2C(=O)c3ccccc3C2(O)c2ccccc2)s1 (stereo unspecified) | 0.278% (inactive)
O=C(O)CCCCCCCCc1cn(CCc2c[nH]c3ccccc23)nn1 | 1.36% (inactive)
CCN1C(=NCCc2c[nH]c3ccccc23)N[C@@H](c2ccccc2)[C@H](C(=O)OC)[C@H]1C | 3.65% (inactive)
CCOc1ccc2[nH]c3ncccc3c(=O)c2c1 | 10.9% (inactive)
C[C@@H]1CCCCO[C@@H](CN(C)C(=O)C2CCCCC2)[C@H](C)CN([C@H](C)CO)C(=O)c2cc(NC(=O)c3ccncc3)ccc2O1 | 3.35% (inactive)
C[C@@H]1CCCCO[C@@H](CN(C)S(=O)(=O)c2ccc(F)cc2)[C@@H](C)CN([C@@H](C)CO)C(=O)c2cc(NC(=O)c3ccccc3)ccc2O1 | -0.972% (inactive)
O=C1Nc2ccccc2C(=O)N(C2CCCC2)C1C(=O)NC1CC1 (stereo unspecified) | 2.89% (inactive)
COc1cc(OC)cc(C(=O)Nc2ccc3nc4n(c(=O)c3c2)CCCC4)c1 | 4.55% (inactive)
CC(C)(C)NC(=O)c1cccc(NC(=O)c2ccc3c(c2)C(=O)N(C(C)(C)C)C3=O)c1 | 7.87% (inactive)
O=C(c1ccccc1Cc1ccccc1)N1CCN(S(=O)(=O)c2ccccc2)CC1 | -0.548% (inactive)
Cc1cc2oc(=O)cc(Cn3ccnc3)c2cc1Cl | 5.68% (inactive)
COc1ccc2c3c([nH]c2c1)[C@H](CO)N(C(=O)Nc1cccc(F)c1)CC31CN(S(=O)(=O)c2ccccc2)C1 | -22.3% (inactive)

Compound | activity change, negative = toxicity
COc1ccc2c3c([nH]c2c1)[C@H](CO)N(C(C)=O)CC31CN(C(=O)c2cccc(F)c2)C1 | 1.32% (inactive)
O=S(=O)(c1cccs1)N1CCN(c2ccnc3cc(Cl)ccc23)CC1 | 1.26% (inactive)
CN(C[C@H](Cc1ccccc1)N(C[C@@H](CC1CCCCC1)N(CCc1ccccc1)N=O)N=O)N=O | 5.21% (inactive)
O=C(C1CCCCC1)N1C[C@H](O)[C@@H](n2cc(C3CC3)nn2)C[C@@H]1c1ccccc1 | 2.27% (inactive)
CCCCCC(=O)N1C[C@@H](O)[C@H](n2cc(COC(=O)c3ccccc3)nn2)C[C@@H]1c1ccc(C)cc1 | 2.72% (inactive)
Cc1noc(C)c1NC(=O)Nc1ccc2c(c1)C(=O)N([C@@H](C)CO)C[C@@H](C)[C@@H](CN(C)C)OCCCC[C@@H](C)O2 | 6.53% (inactive)
CCOC(=O)N1CCC(NCCNC(=O)c2ccc(F)c(F)c2)CC1 | 3.93% (inactive)
C[C@H](NC(=O)C1CCN(S(=O)(=O)c2ccccc2)CC1)C(=O)NCc1cccnc1 | 0.309% (inactive)
COc1ccc(CN2CCC(C(=O)NC(c3ccc4c(c3)OCO4)c3ccccn3)CC2)cc1 (stereo unspecified) | -3.27% (inactive)
COc1ccc(C2NC(=O)NC(C)=C2C(=O)Nc2cccc(C)c2C)cc1 (stereo unspecified) | 1.37% (inactive)
CCN(C[C@H]1N[C@@](C)(C(=O)OC)[C@H]2C(=O)N(C)C(=O)[C@@H]12)S(=O)(=O)c1ccc(-c2ccccc2)cc1 | 0.033% (inactive)
CC(C)CCNC(=O)C1CC(c2ccccc2C(F)(F)F)=NO1 (stereo unspecified) | -2.08% (inactive)
Cc1cccc(N(CC(=O)NC2CC2)S(=O)(=O)c2ccc(Cl)cc2)c1 | 1.14% (inactive)
COc1ccc2c3c([nH]c2c1)[C@@H](CO)N(Cc1ccc(F)cc1)CC31CN(C(=O)NC(C)C)C1 | -0.014% [at 21 µM] (inactive)
Cn1cc(CC(=O)Nc2ccc(Nc3cccnc3)cc2)c2ccccc21 | -6.76% (inactive)
CCC(=O)N1CC[C@@H]2[C@H](CO)Nc3ccc(-c4cccc(C#N)c4)cc3[C@@H]21 | 2.79% (inactive)
O=S(=O)(c1ccc(F)cc1)N1CC[C@@H]2[C@H]1c1cc(-c3ccc(F)cc3)ccc1N[C@@H]2CO | -6.49% (inactive)
O=C(OCc1ccccc1)N1CCCC2CC1c1ccccc12 (stereo unspecified) | 6.02% (inactive)
CCCCN(C(=O)c1ccc2c(c1)NC(=O)CS2)c1ccccc1 | 4.51% (inactive)
C[C@H](NC(=O)[C@@H]1CCCN1C(=O)OC(C)(C)C)c1ccccc1 | 0.406% (inactive)
CC1CCC(CN2CCN=C2Nc2ccccc2)CC1 (stereo unspecified) | 5.22% (inactive)
COc1ccc(-c2oc3ccc(-c4cc(OC)c(OC)c(OC)c4)cc3c2-c2ccc(OC)nc2)cc1 | -4.28% (inactive)
COc1cc(-c2cnc3c(NC(C)=O)cc(-c4ccccc4CN(C)C)cn23)cc(OC)c1OC | 9.33% (inactive)

Compound | activity change, negative = toxicity
O=C(C1CCCN(S(=O)(=O)c2cccnc2)C1)N1CCN(c2ccccn2)CC1 (stereo unspecified) | -1.36% (inactive)
CCC(C)CN1C(=O)CSCC1(C)C(=O)Nc1ccc2c(c1)OCCO2 (stereo unspecified) | -3.44% (inactive)
C[C@H](CO)N1C[C@H](C)[C@@H](CN(C)C(=O)CCCN(C)C)OCCCC[C@H](C)Oc2ccc(NC(=O)CCCN(C)C)cc2C1=O | 5.67% (inactive)
CS(=O)(=O)N1[C@@H]2CNC[C@H]1C2c1ccc(-c2ccccc2)cc1 (stereo partly specified) | 4.12% (inactive)
COc1cccc(-c2ccc(C3[C@@H]4CN(S(=O)(=O)c5cn(C)cn5)C[C@H]3N4)cc2)c1 (stereo partly specified) | 1.42% [at 21 µM] (inactive)
O=C(NC1CCCCC1)[C@@H]1[C@@H](CO)[C@@H]2Cn3c(cccc3=O)[C@H]1N2Cc1cccnc1 | 2.63% (inactive)
CN(Cc1nccs1)C(=O)c1ccc(OC2CCN(Cc3ccccn3)CC2)cc1 | -2.25% (inactive)
COc1ccc(NC(=O)N[C@@H]2CC[C@@H](CCNS(=O)(=O)c3cccc(Cl)c3)O[C@@H]2CO)cc1 | 5.25% (inactive)
COc1ccc(NC(=O)N[C@H]2CC[C@@H](CCn3cc(C4(O)CCCC4)nn3)O[C@@H]2CO)cc1 | 4.25% (inactive)
Cc1ccc(OCC(=O)NC2CCSc3ccccc32)cc1 (stereo unspecified) | 5.23% (inactive)
O=C(NCCc1ccccc1)c1ccccc1NC(=O)C1CCCCC1C(=O)O (stereo unspecified) | 2.25% (inactive)
CC1CC2=C(C(=O)O1)C(c1ccc(Cl)cc1)Nc1ccccc1N2 (stereo unspecified) | 2.94% (inactive)
COc1ccc(C#Cc2ccc([C@H]3[C@@H](CO)N4CCCCN(S(=O)(=O)c5ccccc5)C[C@@H]34)cc2)cc1 | 0.141% (inactive)
C[C@H](CO)N1C[C@H](C)[C@@H](CN(C)Cc2ccc(Oc3ccccc3)cc2)Oc2ccc(NC(=O)Cn3cnnn3)cc2CC1=O | -2.24% (inactive)
C[C@@H]1CCCCO[C@@H](CN(C)S(C)(=O)=O)[C@H](C)CN([C@@H](C)CO)C(=O)c2cc(NS(=O)(=O)c3ccc(Cl)cc3)ccc2O1 | 16.8% (inactive)
C[C@@H]1CCCCO[C@@H](CN(C)C(=O)c2ccccc2)[C@@H](C)CN([C@@H](C)CO)C(=O)c2cc(NS(=O)(=O)c3ccc(F)cc3)ccc2O1 | 2.27% (inactive)
C[C@@H]1CCCCO[C@@H](CN(C)S(=O)(=O)c2ccc(F)cc2)[C@@H](C)CN([C@H](C)CO)C(=O)c2cc(NC(=O)Nc3ccc(C(F)(F)F)cc3)ccc2O1 | -4.87% [at 21 µM] (inactive)
Cc1ccc(S(=O)(=O)N(C)C[C@@H]2OCCCC[C@H](C)Oc3ccc(NS(=O)(=O)c4c(C)noc4C)cc3C(=O)N([C@@H](C)CO)C[C@@H]2C)cc1 | -0.321% (inactive)
C[C@@H]1CN([C@H](C)CO)C(=O)c2cc(NC(=O)c3ccncc3)ccc2O[C@@H](C)CCCCO[C@H]1CN(C)Cc1ccc(Cl)c(Cl)c1 | 0.429% (inactive)
C[C@@H]1CCCCO[C@@H](CN(C)Cc2ccccc2)[C@@H](C)CN([C@H](C)CO)C(=O)c2cc(NC(=O)c3ccccc3)ccc2O1 | -2.93% [at 21 µM] (inactive)
C[C@H](CO)N1C[C@H](C)[C@@H](CN(C)C(=O)Cc2ccccc2)OCCCC[C@H](C)Oc2ccc(NS(=O)(=O)c3ccc(F)cc3)cc2C1=O | -0.634% (inactive)
Cc1ccc(S(=O)(=O)N(C)C[C@@H]2OCCCC[C@H](C)Oc3ccc(NS(=O)(=O)c4c(C)noc4C)cc3C(=O)N([C@H](C)CO)C[C@H]2C)cc1 | -6.59% (inactive)
